Measurements: PubChem BioAssay (Tox21)
Several values for one entry are separate records, joined by “and”; a condition that tells them apart may be missing. Identical values can stand only once. Unmarked numbers belong to inactive results. Records with an inconclusive call do not appear. A call without a number means that no potency is given here. Activity calls are given as the source filed them. Unless noted, calls come from the whole dose curve; as a rule, active = well fitted curve in the direction sought with a large enough effect in the repeat runs; inconclusive = weak or mixed curves; inactive = no such curve, though single readings can be large; an effect the other way counts as inactive or inconclusive.

Columns and labels:
[1] = qHTS assay for small molecule agonists of the p53 signaling pathway (AID 651631; calls by dose curve; note: nearly all actives have a fitted effect of over 15% in size; note: potency is the fitted concentration of half-maximal effect)
In short: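 Testing took place in human colorectal HCT-116 cells with stable p53RE-driven beta-lactamase. After 16 h of compound exposure at 37 °C, a FRET substrate was added and fluorescence recorded 2 h later.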

[2] = qHTS assay for small molecules that induce genotoxicity in human embryonic kidney cells expressing luciferase-tagged ATAD5 (AID 651632); note: nearly all actives have a fitted effect of over 15% in size
In short: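 Test compounds were delivered by pin tool onto HEK293T reporter cells (2,000/well) expressing ATAD5 fused to luciferase. After 16 hr at 37C, 5% CO2, Amplite was added for 30 min at room temperature and luminescence was measured.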

[3] = qHTS assay for small molecule agonists of the p53 signaling pathway - cell viability (AID 651633; calls by dose curve; note: nearly all actives have a fitted effect of over 30% in size)
In short: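 Viability counter-read: CellTiter-Glo luminescence (30 min, room temperature) in the same p53RE-bla plates. These plates had been exposed to compounds for 16 h at 37 C.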

[4] = qHTS assay for small molecules that induce genotoxicity in human embryonic kidney cells expressing luciferase-tagged ATAD5 - cell viability (AID 651634; calls by dose curve; note: nearly all actives have a fitted effect of over 25% in size)
In short: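 Quantitative high-throughput format. HEK293T cells expressing ATAD5 fused to luciferase were plated at 2,000 cells/well and treated 15.5 hr with compound versus DMSO. Viability was determined by fluorescent live-cell protease substrate, 30 min at 37C.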

[5] = qHTS assay for small molecule disruptors of the mitochondrial membrane potential - cell viability (AID 720634; calls by dose curve;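 note: human HepG2 liver cancer cells; nearly all actives have a fitted effect of over 20% in size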)
In short: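 Same-well counter-screen: following the MMP dye addition, CellTiter-Glo was added to 1 hr compound-treated HepG2 cells and luminescence read after 30 min at room temperature.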

[6] = qHTS assay for small molecule disruptors of the mitochondrial membrane potential (AID 720635); note: potency is the fitted concentration of half-maximal effect
In short: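 Mitochondrial membrane potential tracked with Mito-MPS dye, red aggregates (ex 540/em 590 nm) against green monomers (ex 490/em 535 nm). Compound treatment 1 hr at 37C, dye 30 min in HepG2.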

[7] = qHTS assay to test for compound auto fluorescence at 535 nm (green) in HepG2 cells (AID 720675)
[8] = qHTS assay to test for compound auto fluorescence at 460 nm (blue) in HEK293 cells (AID 720678)
In short: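 Auto fluorescence in the blue band was quantified as triamterene equivalency. HEK293 cells were seeded at 2,000/well, dosed after a 4-5 hr attachment, and kept overnight at 37C before the 405/460 nm reading.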

[9] = qHTS assay to test for compound auto fluorescence at 535 nm (green) in HEK293 cells (AID 720680)
[10] = qHTS assay to test for compound auto fluorescence at 460 nm (blue) in HEK293 cell free culture (AID 720681)
In short: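 Blue fluorescence (Ex 405/Em 460 nm, triamterene-equivalent) was read immediately after pin transfer of compound or DMSO into medium (DMEM, 10% FBS) without cells.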

[11] = qHTS assay to test for compound auto fluorescence at 535 nm (green) in HEK293 cell free culture (AID 720682)
In short: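 DMEM + 10% FBS, cell-free; cpd or DMSO pinned in; Ex485/Em535 read; output as fluorescein-equivalent signal.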

[12] = qHTS assay to test for compound auto fluorescence at 590 nm (red) in HEK293 cell free culture (AID 720683)
In short: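 Red-channel autofluorescence of compounds in culture medium (DMEM, 10% FBS), no cells, measured at 540/590 nm. Rose Bengal sodium is the reference fluorophore for equivalence.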

[13] = qHTS assay to test for compound auto fluorescence at 590 nm (red) in HepG2 cell free culture (AID 720684)
In short: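 No cells present: MEM + 10% FBS only. Compound pinned in, red label read (540/590 nm). Activity = fluorescence equivalent to Rose Bengal sodium.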

[14] = qHTS assay to test for compound auto fluorescence at 460 nm (blue) in HepG2 cell free culture (AID 720685)
In short: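 Cell-free plates of MEM plus 10% FBS received 23 nL compound or DMSO vehicle; blue-channel (405/460 nm) intensity scored against triamterene as reference fluorophore.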

[15] = qHTS assay to test for compound auto fluorescence at 460 nm (blue) in HepG2 cells (AID 720687)
In short: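 Blue-channel autofluorescence (Ex/Em 405/460 nm, triamterene-equivalent) was measured after 1 hr compound exposure at 37 C, 5% CO2. Cells were HepG2, plated overnight at 37 C in MEM plus 10% FBS.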

[16] = target: Glucocorticoid receptor (Homo sapiens) (UniProt P04150); assay: qHTS assay to identify small molecule agonists of the glucocorticoid receptor (GR) signaling pathway (AID 720691; active = well fitted activation curve with a large enough effect in the signal ratio in the repeat runs, not every such curve was filed as active; the % refers to the signal ratio); details: GR-bla HeLa, beta-lactamase reporter ratio, 18 h; activation: at 62.4 µM (top of the series) unless noted
In short: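 A HeLa cervical cancer line expressing GR and a glucocorticoid response element-driven beta-lactamase gene is treated with compounds for 18 h; LiveBLAzer B/G FRET substrate is then applied and fluorescence read.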

[17] = target: Glucocorticoid receptor (Homo sapiens) (UniProt P04150); assay: qHTS assay to identify small molecule antagonists of the glucocorticoid receptor (GR) signaling pathway (AID 720692; active = well fitted inhibition curve with a large enough effect in the signal ratio in the repeat runs, not every such curve was filed as active; the % refers to the signal ratio)
In short: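 GRE-bla HeLa line, dex-stimulated (5 nM final). Compound exposure 18 h, 37 C. Beta-lactamase FRET read after 2 h RT substrate.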

[18] = qHTS assay to test for compound auto fluorescence at 590 nm (red) in HepG2 cells (AID 720674)
In short: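 Red autofluorescence (Ex/Em 540/590 nm, Rose Bengal sodium equivalents) was measured in HepG2 cells, 2,000 per well in MEM plus 10% FBS, plated overnight at 37 C. Readings were taken 1 hr after adding 23 nL compound or DMSO, at 37 C and 5% CO2.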

[19] = qHTS assay to test for compound auto fluorescence at 590 nm (red) in HEK293 cells (AID 720679)
In short: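 Autofluorescence equivalency to Rose Bengal sodium, 540/590nm, in HEK293 cells exposed overnight to 23 nL compound per well.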

[20] = qHTS assay to test for compound auto fluorescence at 535 nm (green) in HepG2 cell free culture (AID 720686)

Sequence of Glucocorticoid receptor (Homo sapiens) (P04150 whole entry, looked up): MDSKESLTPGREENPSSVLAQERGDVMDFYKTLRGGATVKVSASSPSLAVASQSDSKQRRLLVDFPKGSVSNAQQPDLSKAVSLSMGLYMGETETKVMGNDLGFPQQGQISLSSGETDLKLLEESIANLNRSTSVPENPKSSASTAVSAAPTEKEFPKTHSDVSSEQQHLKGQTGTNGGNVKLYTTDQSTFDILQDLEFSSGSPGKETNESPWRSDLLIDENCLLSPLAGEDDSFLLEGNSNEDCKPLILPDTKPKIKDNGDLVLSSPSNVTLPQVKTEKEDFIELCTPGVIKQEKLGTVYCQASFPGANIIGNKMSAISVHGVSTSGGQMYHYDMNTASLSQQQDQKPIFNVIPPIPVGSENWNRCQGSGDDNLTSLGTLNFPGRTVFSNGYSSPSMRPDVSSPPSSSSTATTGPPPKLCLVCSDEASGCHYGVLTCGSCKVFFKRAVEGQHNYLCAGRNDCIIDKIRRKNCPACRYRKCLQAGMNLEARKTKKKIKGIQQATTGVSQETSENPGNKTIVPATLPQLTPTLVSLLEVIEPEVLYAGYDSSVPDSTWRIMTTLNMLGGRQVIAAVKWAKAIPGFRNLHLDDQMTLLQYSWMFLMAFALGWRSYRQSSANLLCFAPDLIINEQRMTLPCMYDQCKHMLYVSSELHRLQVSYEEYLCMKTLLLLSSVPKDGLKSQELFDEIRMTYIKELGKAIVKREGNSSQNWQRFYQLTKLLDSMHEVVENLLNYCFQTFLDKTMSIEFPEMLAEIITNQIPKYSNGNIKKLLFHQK

Row | SMILES | Potency [1] | Potency [2] | Potency [3] | Potency [4] | Potency [5] | Potency [6] | Potency [7] | outcome [8] | outcome [9] | outcome [10] | outcome [11] | Potency [12] | Potency [13] | outcome [14] | outcome [15] | Potency [16] | Potency [17] | Potency [18] | Potency [19] | Potency [20]
1 | CC[N+]1(CC)CCC(=C(c2ccccc2)c2ccccc2)C1C (stereo not drawn) | inactive | inactive | inactive | inactive | inactive | inactive | inactive | inactive | inactive | inactive | inactive | inactive | inactive | inactive | inactive | inactive | inactive | – | – | –
2 | N=c1ccn2c(n1)O[C@H]1[C@H](O)[C@@H](CO)O[C@H]12 | 1.5 µM (active) and 1.72 µM (active) | inactive | inactive | inactive | inactive | inactive | inactive | inactive | inactive | inactive | inactive | inactive | inactive | inactive | inactive | inactive | inactive | inactive | inactive | inactive
3 | O=C1CCC(=O)O1 | inactive | inactive | inactive | inactive | inactive | inactive | inactive | inactive | inactive | inactive | inactive | inactive | inactive | inactive | inactive | inactive | inactive | inactive | inactive | inactive
4 | CCCCC(CC)CN1C(=O)C2C3C=CC(C3)C2C1=O (stereo not drawn) | inactive | inactive | inactive | inactive | inactive | 6.11 µM (active) | inactive | inactive | inactive | inactive | inactive | inactive | inactive | inactive | inactive | inactive | – | inactive | inactive | inactive
5 | Nc1cc(C(=O)O)c(O)c(S(=O)(=O)O)c1 | inactive | inactive | inactive | inactive | inactive | inactive | inactive | inactive | inactive | inactive | inactive | inactive | inactive | inactive | inactive | inactive | inactive | inactive | inactive | inactive
6 | C[C@@H]1C[C@H]2O[C@@]3(O[C@@H]2C(C)(C)O)[C@H](O)[C@@]2(C)[C@@H]4CC[C@H]5C(C)(C)[C@@H](O[C@@H]6OC[C@@H](O)[C@H](O)[C@H]6O)CC[C@@]56C[C@@]46CC[C@]2(C)[C@@H]13 | inactive | inactive | inactive | inactive | inactive | 5.38 µM (active) | inactive | – | – | inactive | inactive | inactive | inactive | inactive | inactive | inactive | – | inactive | inactive | inactive
